Over roughly 33,000 sequences, “E-score (-0.5 to 0.5)” has its median near -0.012; the highest 2% begin near 0.27. This is one part of a sample in which the highest values are shown more often than they occur.
Target: T1, Vhr1 (UniProt P40522)
T1 sequence: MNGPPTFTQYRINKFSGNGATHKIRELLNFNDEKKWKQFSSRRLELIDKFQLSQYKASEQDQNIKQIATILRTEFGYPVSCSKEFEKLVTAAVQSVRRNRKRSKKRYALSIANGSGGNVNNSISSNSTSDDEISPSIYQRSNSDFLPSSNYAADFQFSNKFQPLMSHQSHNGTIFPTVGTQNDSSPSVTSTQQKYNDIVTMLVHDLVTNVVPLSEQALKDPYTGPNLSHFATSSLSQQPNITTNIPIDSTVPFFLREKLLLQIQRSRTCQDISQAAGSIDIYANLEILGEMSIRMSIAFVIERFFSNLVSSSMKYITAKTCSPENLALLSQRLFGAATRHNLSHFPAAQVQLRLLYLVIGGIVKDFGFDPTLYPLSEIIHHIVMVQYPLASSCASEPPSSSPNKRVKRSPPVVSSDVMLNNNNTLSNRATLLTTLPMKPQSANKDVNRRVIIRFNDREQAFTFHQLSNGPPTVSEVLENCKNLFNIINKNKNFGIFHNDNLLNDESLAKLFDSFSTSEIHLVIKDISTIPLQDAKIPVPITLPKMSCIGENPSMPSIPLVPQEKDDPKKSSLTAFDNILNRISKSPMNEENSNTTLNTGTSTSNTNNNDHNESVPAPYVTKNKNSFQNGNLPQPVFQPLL
Test: PBM E-score (8-mer binding enrichment) (E-score (-0.5 to 0.5)); higher = stronger / more preferred TF binding
Settings: protein concentration: 200 nM; construct: GST-full length
Method: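 Universal 'all 10-mer' protein binding microarrays (Agilent AMADID 015681) probed with GST-tagged S. cerevisiae TFs (full-length or DBD) made by in vitro transcription/translation (PURExpress), about 100-200 nM. Bound TF was detected with fluorescent anti-GST. Each ungapped 8-mer (which stands for itself and its reverse complement) is scored by the PBM enrichment score (E-score), a modified Wilcoxon-Mann-Whitney statistic from -0.5 to +0.5, computed with the Universal PBM Analysis Suite. Scale: above 0.35 generally sequence-specific binding.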

Row | Sequence | PBM E-score
1 | GGTCAGGA | 0.0179
2 | AGGAGGGA | -0.101
3 | CGCCCGAA | -0.0969
4 | ACTAGTCA | 0.292
5 | ACCCACAC | 0.185
6 | AGGGTGGG | 0.282
7 | CACTCGCC | 0.147
8 | AGGAGTCA | 0.479
9 | CGGTCACA | 0.0193
10 | AGTCACGC | 0.426
11 | AAAATTCA | -0.128
12 | CTCCAATC | 0.0374
13 | ATGTGTGA | 0.29
14 | AAATGCGA | -0.00728
15 | CTATTGGA | -0.0419
16 | AGCCCGAC | 0.0296
17 | ATCACACC | 0.288
18 | AGACTACA | 0.17
19 | ACGGGTGA | 0.117
20 | ATATATAA | 0.247
21 | GCGAGTCC | 0.22
22 | ACAACGCT | 0.0591
23 | TCGTCGCA | 0.111
24 | ATTTTATC | -0.13
25 | CAGTCGCC | 0.147

Row | Sequence | PBM E-score
26 | ACAATCAC | 0.275
27 | ATCACAAC | 0.00509
28 | CTCACACA | 0.299
29 | ACCCGCGG | 0.275
30 | ATCTCAGA | 0.00554
31 | ATGTCTCG | 0.135
32 | CACTACAC | 0.163
33 | AATCAGTG | 0.0903
34 | CCGCAGTA | 0.0424
35 | GAGTGTTA | 0.00822
36 | CGACTCCG | 0.391
37 | ATGCAGTG | 0.276
38 | ATTATTGA | 0.036
39 | AAGAGTGG | -0.0723
40 | CGTGACGA | 0.00499
41 | ACCATGTA | 0.261
42 | ATGAATCG | 0.214
43 | GCTTTATA | -0.261
44 | AAATAACG | -0.00647
45 | AGGCAAGG | -0.292
46 | AGTTAGGC | -0.144
47 | AACGGGCC | -0.204
48 | AAGATTCG | 0.0242
49 | GCAGAACA | 0.091
50 | CACGAGTA | 0.0881

Row | Sequence | PBM E-score
51 | GTATTGGA | -0.184
52 | GTCATGTA | 0.141
53 | GCGAAACC | -0.0227
54 | ATAGTTGA | 0.0409
55 | CCACTCCA | 0.0742
56 | ATCAGTCG | 0.23
57 | GAATCAGC | 0.307
58 | ATAGTCAT | 0.411
59 | TAGACTCA | 0.221
60 | CGATTCCA | 0.0812
61 | ATAATCAC | 0.308
62 | ACCTCCAT | 0.0255
63 | AAAGTCAC | 0.246
64 | AGTACTCA | 0.171
65 | GCGGGTCC | -0.00354
66 | ATGACTTC | 0.341
67 | CCACTCAC | 0.177
68 | ACTCACCG | 0.309
69 | CCTCTGCC | -0.286
70 | ATGACTAC | 0.462
71 | TAGAATCA | 0.185
72 | CCTCACCA | -0.00516
73 | AAGTCGAC | 0.17
74 | CACCCTCC | 0.276
75 | AACAGACC | 0.0701

Row | Sequence | PBM E-score
76 | AACACACC | 0.27
77 | GATTCCGA | 0.287
78 | GGTGAGGA | 0.00616
79 | ACTCGCCG | 0.306
80 | ACAGTTAA | 0.0518
81 | GAAGATAA | -0.0175
82 | CGGAATTA | -0.193
83 | AAACCAGT | 0.0233
84 | CCTTGCGA | -0.0209
85 | CAAGTCAC | 0.284
86 | CAACAACG | 0.087
87 | CCACTCAA | 0.133
88 | ACCCAGGA | -0.00244
89 | ACCCATAC | 0.222
90 | CCAAGCAC | 0.112
91 | GAGGGCTA | -0.228
92 | GTGAATCA | 0.394
93 | GGGAATAA | -0.0372
94 | GAGTGTGC | 0.0366
95 | CTACCTGC | -0.0175
96 | CGCGCGCC | 0.228
97 | AAGTCGTA | -0.0973
98 | CAACCGCC | -0.102
99 | CAATCAGG | 0.0706
100 | CCCCGCGG | 0.0864

Row | Sequence | PBM E-score
101 | CGGCTAAC | -0.0152
102 | ACACTCCC | 0.0331
103 | CTCACATA | 0.186
104 | GTGACTAA | 0.428
105 | ATAGATGC | -0.0668
106 | CCTCGGCG | 0.283
107 | CGAGAGCG | -0.118
108 | CCGCGCGG | 0.346
109 | CTCACTCA | 0.0981
110 | ACCGCCCT | -0.0373
111 | CAACAACA | 0.234
112 | GCACAGCA | 0.128
113 | ACGTCCAT | -0.123
114 | CATACCCA | 0.271
115 | AGGTTGAA | -0.127
116 | AGCGGGGA | -0.0182
117 | ACTTGTTG | -0.0998
118 | GATGAGTA | 0.382
119 | GCCGGCCA | -0.136
120 | CGGACTCA | 0.381
121 | ACTATGAC | 0.286
122 | ATGTGTTA | 0.195
123 | CCACTCAG | 0.0902
124 | TCGCGCAA | 0.0709
125 | GCTTAAAA | -0.0463

Row | Sequence | PBM E-score
126 | GGGATGAA | -0.00977
127 | GTGTGCGA | 0.0262
128 | GCCTTATA | -0.0741
129 | TAGTCAGA | 0.258
130 | AGCCATGA | 0.228
131 | AGTCGGCA | 0.282
132 | CACTGCGG | 0.213
133 | ACTTATAT | 0.199
134 | CAGTACTC | 0.117
135 | AGGGAGTC | 0.343
136 | GACCCACC | 0.224
137 | AGGAGTCC | 0.165
138 | AAGGGGCG | -0.0512
139 | AGTCACGG | 0.417
140 | GCCGCCCC | 0.0606
141 | AAATCAGA | 0.0175
142 | ACTCAGTG | 0.245
143 | CATCTGGA | 0.0944
144 | CACTAACA | 0.177
145 | CACGGCGG | 0.102
146 | CGTGAGAC | 0.0393
147 | TGGTTGAA | -0.0692
148 | CAATCATA | 0.317
149 | CCTCATTC | -0.0181
150 | CACTCACG | 0.238

Row | Sequence | PBM E-score
151 | GGACTCAA | 0.143
152 | GCTAGCCA | -0.17
153 | ACTGACAC | 0.0369
154 | GGTGACCA | -0.0328
155 | TGCACGCA | -0.0577
156 | CAATCAGA | -0.0178
157 | AAAGTACA | 0.071
158 | AGTAGTCA | 0.401
159 | ACTACAAT | 0.277
160 | CTCTCCAG | -0.232
161 | ATTTACAA | -0.101
162 | CAGTCGAC | 0.197
163 | TCGAATCA | 0.253
164 | AGTAGTTA | 0.0583
165 | CTACTTAA | -0.204
166 | ACTCAATC | 0.293
167 | AGAGCGCT | -0.249
168 | CGTCAACG | -0.0358
169 | TATATATA | 0.318
170 | GCACAAGC | 0.0452
171 | GGCCAGAA | -0.00605
172 | AAGTCGGC | -0.177

Reference: the supplement of paper PMC3334620
